From PubChem BioAssay (NCI) come the findings set out here.

This is part of a sample that, as a whole, favours compounds with a hit. Of some 83,000 tested, about 20% had one in any assay.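 Cells were grown in 96-well plates and exposed to the test compound at a single concentration for 48 hours; results are reported as percent growth, with values below 10 considered active.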 Values without a mark were called inactive. The source made the active and inactive calls.

For the first assay, the system named is IGROV1 ovarian. The experiment in a line: NCI-60 one-dose screen, 48 h (100 = growth as untreated, 0 = no growth, -100 = all killed). The conditions noted are these: 10 µM unless noted.
As to `O=S1(=O)C=C(c2ccccc2)C(c2ccccc2)=C1`, the growth is 11.7%.

Turning to `O=C(O)COc1ccc(Cl)c(Cl)c1`, the growth is 107%.

Turning to `O=C1/C(=C/c2ccccn2)NC(=S)N1c1ccccc1Cl`, the growth was 46.1%.

For `CCS/C(Nc1ccccc1)=C(\C#N)C(=O)Nc1ccc(OC)cc1`, the growth was 55.7%.

Regarding `COc1ccc(C(=O)N2c3ccccc3Sc3ccccc32)c(C(F)(F)F)c1`, the growth was 37.9%.

Consider `Cc1ccc(-c2csc(NC(=O)c3ccccc3CN3C(=O)c4ccccc4C3=O)n2)cc1`, for which the growth was 96.5%.

Turning to `CNC(=O)c1cc(Oc2cccc3nc(NC(=O)Nc4cc(C(F)(F)F)ccc4Cl)ccc23)ccn1`, the growth was 108%.

The test system of another assay is OVCAR-3 ovarian. Described as above. Conditions: 10 µM unless noted.
Regarding `CC(=O)OC[C@]12CC[C@@H]([C@@H](C)c3nnc(-c4ccncc4)o3)[C@@H]1[C@H]1CC[C@@H]3[C@@]4(C)CC[C@H](OC(C)=O)C(C)(C)[C@@H]4CC[C@@]3(C)[C@]1(C)CC2`, the growth is 80.9%.

Consider `CN(Cc1ccccc1)c1nc(Cl)c(C2CC(c3ccccc3)=NN2c2ccccc2)s1` (configuration not stated), for which the growth is 105%.

As for `CSc1nc(C)c([N+](=O)[O-])c(N)n1`, the growth is 114%.

For `CN1CCN(Cc2ccc(NC(=O)c3cncc(C#Cc4cnc(N)c5ccc(F)cc45)c3)cc2C(F)(F)F)CC1`, the growth is 19.7%.

Take `CN1CCN(C(=O)[C@@]2(C)CC[C@]3(C)CC[C@]4(C)C(=CC[C@@H]5[C@@]6(C)CCC(=O)NC(C)(C)[C@@H]6CC[C@]54C)[C@@H]3C2)CC1`: the growth is 57.8%.

Take `COc1ccc(/C=C2\CN(C(=O)C(Cl)Cl)C/C(=C\c3ccc(OC)cc3)C2=O)cc1`: the growth is -75.3% (active).

As for `O=C(NNc1cnccn1)c1nc2cc(F)ccc2n2cccc12`, the growth is 3.83% (active).

As for `COc1cc(/C=C2\CN(S(=O)(=O)c3ccccc3)C/C(=C\c3cc(CN4CCCCC4)c(O)c(OC)c3)C2=O)cc(CN2CCCCC2)c1O`, the growth was -86.9% (active).

`COc1ccc(/C=C/C(c2cc(OC)c(OC)c(OC)c2)n2ccnc2)cc1O` (configuration not stated): the growth is 4.86% (active).

With `C/C=C(/C)n1cnc2c(Nc3ccccn3)nc(Cl)nc21`, the growth is 111%.

Turning to `Oc1ccc(/C=C/c2ccc(O)cc2)cc1`, the growth was 47.7%.

With `C#CCOc1cccc(-c2ncnc3cc(NC(=O)C=C)ccc23)c1`, the growth is 28.6%.

In the case of `CCOC(=O)c1nn(CC(O)c2ccccc2)c(NC(=O)Nc2cccc(F)c2)c1C` (configuration not stated), the growth is 102%.

For `O=C(N/N=C\c1ccccc1S(=O)(=O)O)N/N=C/c1ccccc1S(=O)(=O)O`, the growth is 108%.

Turning to `CC[C@]12C=CCN3CC[C@@]4(c5ccc(OC)cc5N(C)[C@H]4[C@@](O)(C(=O)OC)[C@@H]1OC(=O)CCC[P+](c1ccccc1)(c1ccccc1)c1ccccc1)[C@@H]32`, the growth is -2.49% (active).

Turning to `CCCn1nc(C(=O)N(C)Cc2ccccc2)c2c1CCC(N1CCc3ccccc31)C2` (configuration not stated), the growth was 102%.

Turning to `C=C1C(=O)O[C@H]2[C@H]1CC/C(COC(=O)/C=C\C(=O)NCc1ccc(Cn3c(=O)sn(CCCl)c3=O)cc1)=C\CC[C@@]1(C)O[C@@H]21`, the growth was 36.2%.

With `COC(=O)c1ccc(NC(=O)Nc2ccc(C(=O)OC)cc2)cc1`, the growth is 113%.

`O=C(O)c1cn(C2CC2)c2cc(N3CCN(C(=O)Nc4nc(-c5ccc(Br)cc5)cs4)CC3)c(F)cc2c1=O`: the growth was 8.58% (active).

Consider `NC(=O)c1c(NC(=O)c2cccc(C(F)(F)F)c2)sc2c1CCC(=O)C2`, for which the growth was -37.6% (active).

Turning to `CC1=C(C(=O)Nc2ccccc2)C(c2ccc3c(c2)OCO3)NC(=S)N1` (configuration not stated), the growth is 110%.

Consider `NS(=O)(=O)c1ccc(-c2cc(-c3nnc(SCC(=O)Nc4ccc(C(=O)/C=C/c5ccc(Cl)cc5)cc4)n3-c3ccccc3)c3ccccc3n2)cc1`, for which the growth was 101%.

Regarding `COC(=O)c1cc(Br)ccc1O`, the growth is 117%.

Consider `C=C1C(=O)O[C@H]2[C@H]1CC/C(COC(=O)/C=C/C(=O)OC/C1=C/CC[C@@]3(C)O[C@H]3[C@H]3OC(=O)C(=C)[C@@H]3CC1)=C\CC[C@@]1(C)O[C@@H]21`, for which the growth is -0.457% (active).

Consider `CNC1=CC(=O)c2c(C(=O)OC)c(C)[n+]([O-])c(C)c2C1=O`, for which the growth was 7.04% (active).

On to `O=C(Nc1ncccc1OCc1ccccc1)NC1CCCCCC1`, for which the growth was 89.1%.

`O=C1/C(=C\c2cccc3nccnc23)SC(=S)N1CCc1ccc(O)cc1`: the growth is 101%.

Take `O=C1/C=C/[C@@H](O)[C@@H]2C[C@@H](O)C[C@H]2/C=C/CCC[C@@H](O)CCO1`: the growth is 106%.

Take `Cc1ccc(CNc2c3ccccc3nc3ccccc23)cc1`: the growth was 34.1%.

For `Cc1ccnc(Nc2ccc([N+](=O)[O-])c(NCCN3CCOCC3)n2)c1`, the growth is 26.1%.

On to `CSc1nn2c(-c3ccc4ccccc4c3)ccnc2c1C#N`, for which the growth is -26% (active).

On to `COc1cc2nc3sc(C(=O)Nc4ccc(C(=O)OC(C)C)cc4)c(C(=O)Nc4ccc(Cl)cc4C)n3c(=O)c2cc1OC`, for which the growth was 77.2%.

With `COC(=O)/C=C1/SC(=Nc2ccc([N+](=O)[O-])cc2)N(CCc2c[nH]c3ccc(O)cc23)C1=O`, the growth is 50.9%.

`O=S1(=O)C=C(c2ccccc2)C(c2ccccc2)=C1`: the growth was -86% (active).

On to `O=C(O)COc1ccc(Cl)c(Cl)c1`, for which the growth is 123%.

In the case of `O=C1/C(=C/c2ccccn2)NC(=S)N1c1ccccc1Cl`, the growth is 53.7%.

For the compound `CCS/C(Nc1ccccc1)=C(\C#N)C(=O)Nc1ccc(OC)cc1`, the growth is -12.1% (active).

Take `COc1ccc(C(=O)N2c3ccccc3Sc3ccccc32)c(C(F)(F)F)c1`: the growth is -1.95% (active).

For `Cc1ccc(-c2csc(NC(=O)c3ccccc3CN3C(=O)c4ccccc4C3=O)n2)cc1`, the growth is 103%.

`CNC(=O)c1cc(Oc2cccc3nc(NC(=O)Nc4cc(C(F)(F)F)ccc4Cl)ccc23)ccn1`: the growth was 95.4%.
